In the supplement of paper PMC10338343:
± gives the standard deviation.

Test system: MILI (PIWIL2) piRISC loaded with piRNA #1 (26 nt)
Assay: pre-steady-state target cleavage rate (min^-1); guide: piRNA #1 5'p-UGAGGUAGUAGGUUGUAUAGUAUCCA; MIWI and MILI are mouse PIWI proteins and EfPiwi is from a freshwater sponge; tags in brackets are library labels; higher = faster piRNA-guided slicing of the target
Settings: auxiliary factor: 500 nM mouse GTSF1
In short: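 The pre-steady-state cleavage rate came from a burst-and-steady-state fit to pooled data from three Cleave-'n-Seq trials, in which uncleaved targets were sequenced and normalised to depth and to weakly complementary targets. Each reaction held 0.1 nM transcribed, DNA-blocked target RNA library and 1 nM active affinity-purified piRISC carrying one synthetic guide, with or without 500 nM GTSF1 partner protein, in HEPES–potassium acetate buffer at 33 °C for 0–8 or 0–960 min. k3 was capped at 0.0001 min^-1.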

| Sequence | pre-steady-state target cleavage rate |
| --- | --- |
| GGAGACCUAUCUAUACAACGUAGUACCUCA | 0.00772 ± 0.0031 |
| GGAGACCUAACUAUAGCAACCUACUACCUCA | 0.0973 ± 0.023 |
| GGAGACCUAUGAAUACUACCUACAACCUCA | 0.00497 ± 0.0016 |
| GGAGACCUAUGAUAUCAAGCUACUACCUCA | 0.00559 ± 0.0019 |
| GGAGACCUAACAAUACAACCUACUACGUCA | 0.023 ± 0.0089 |
| GGAGACCUAUGAUAUGAAACCUACUACCUCA | 0.00314 ± 0.0026 |
| GGAGACCAUACUAUACAACCUAGUACCACA | 0.00768 ± 0.0041 |
| GGAGACCAUAGUAUAGAACCUACUACCUCA | 0.105 ± 0.011 |
| GGAGUGGAUUCUAUACAACCUACAACCUCA | 0.0777 ± 0.0074 |
| GGAGACCUAACUAUUCAACCUACUACGUCA | 0.0338 ± 0.011 |
| GGAGACGAUACUAUUGAACCUACUACCUCA | 0.157 ± 0.016 |
| GGAGACCUAUGUAUACAACCUACUUCCUCA | 0.0381 ± 0.0071 |
| GGAGACCUAUGAAUACAACCUACGACCUCA | 0.0047 ± 0.0026 |
| GGAGACCUAUGAUAUGUACCUACUAGCACA | < 0.0001 |
| GGAGACCUAACUAUAAAACCUACUACCUCA | 0.0772 ± 0.013 |
| GGAGACCUAUGUAAUACAACCUACUACCUCA | 0.0179 ± 0.0049 |
| GGAGACCAUUCUAUACAACCUACUAGCUCA | 0.0909 ± 0.015 |
| GGAGACCUAACAAUACAACCUACUUCCUCA | 0.0651 ± 0.019 |
| GGAGACCUAUGAUUACAUCCUACUAGCUCA | 0.00651 ± 0.0025 |
| GGAGACCUAUGUAUACAACCUACUGACCUCA | 0.0132 ± 0.0038 |

| Sequence | pre-steady-state target cleavage rate |
| --- | --- |
| GGAGACCUUACUUUACAACCUACUACCUGA | 0.0835 ± 0.014 |
| GGAGACCAUACAUAACAACCUACUACCUCA | 0.0246 ± 0.0068 |
| GGAGACCUAUGAUAUGUACCUACUACCGCA | < 0.0001 |
| GGAGUGGAUUCUUUACAACCUACUACCUCA | 0.16 ± 0.0093 |
| GGAGACCUAACAAUACAACCUACUAGCUCA | 0.0462 ± 0.017 |
| GGAGACCUAUGAAUACAACCUACCUACCUCA | 0.0088 ± 0.0035 |
| GGAGACCUUAGUAAACAACCUACUACCUCA | 0.0245 ± 0.0059 |
| GGAGACCUAUGAUAACAAGCUACUACCUCA | 0.0133 ± 0.0028 |
| GGAGACCUAUGAUAUGAAGGAACUACCUCA | < 0.0001 |
| GGAGACCUUAGUAUACAACCUUCUACCUCA | 0.00489 ± 0.0033 |
| GGAGACCUUACUAUAGAACCUACUACCACA | 0.0558 ± 0.012 |
| GGAGAGGAUAGUAUAGAACCUACUACCUCA | 0.0708 ± 0.012 |
| GGAGACCUAUGAAUACAACCUACUACGUCA | 0.00355 ± 0.0021 |
| GGAGACCUAUCUAUACAUCGUACUACCUCA | 0.014 ± 0.0026 |
| GGAGACCUAUCUAUACAACGUACUUCCUCA | 0.0209 ± 0.0035 |
| GGAGUGGAUACUUAACAACCUACUACCUCA | 0.157 ± 0.0088 |
| GGAGACCAUUCUAUACAACCUACUACCACA | 0.159 ± 0.018 |
| GGAGACCUAUGAUGACAACCUACUACCUCA | 0.00556 ± 0.0019 |
| GGAGACCAUACUAUUCAACCUACUACCACA | 0.189 ± 0.023 |
| GGAGACCUAUGAUUAACAACCUACUACCUCA | 0.00416 ± 0.0022 |
